Test results taken from PubChem BioAssay (NCI).
Compounds without any hit were thinned out: in the full panel of roughly 83,000, 20% have a hit.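 Cells were grown in 96-well plates and exposed to the test compound at a single concentration for 48 hours; results are reported as percent growth, with values below 10 considered active.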 Values without a mark were called inactive. Calls of active or inactive are those of the source.

Experiments:
Assay in all cases: NCI-60 one-dose screen, 48 h (100 = growth as untreated, 0 = no growth, -100 = all killed)
Details in all cases: 10 µM unless noted
[1] = test system: SK-MEL-2 melanoma
[2] = test system: EKVX NSCLC
[3] = test system: SN12C renal
[4] = test system: UO-31 renal
[5] = test system: TK-10 renal
[6] = test system: ACHN renal
[7] = test system: CAKI-1 renal
[8] = test system: CCRF-CEM leukemia
[9] = test system: MOLT-4 leukemia

Row | Compound | growth [1] [%] | growth [2] [%] | growth [3] [%] | growth [4] | growth [5] [%] | growth [6] | growth [7] | growth [8] | growth [9]
1 | COc1cccc2c1c1nc3cc(C)c(C)cc3nc1n2CCN(C)C | 11 | 25.7 | 16.9 | 6.86% (active) | 52.1 | -12.3% (active) | 9.75% (active) | 27.6% | 10.5%
2 | CCOC(=O)CCN(CC(C)C)C(=S)Nc1ccccc1 | 102 | 100 | 98.3 | 94.4% | 104 | 101% | 102% | 118% | 100%
3 | CCCCCCCCOc1ccc(/C=N/Nc2cc(C)nc3ccc(Br)cc23)cc1 | 96.2 | 85 | 68.2 | 64.7% | 90.3 | 52.1% | 84.1% | 7.66% (active) | 58%
4 | CC1(C)CC(O)CCCCCCOc2c(CN)cccc2NC(=O)c2nc(cnc2N)-c2ccc(cc2)S1(=O)=O (stereo not drawn) | 25.4 | 86.2 | 20.1 | 27.8% | 34.7 | 24.7% | 18.1% | -8.71% (active) | 2.43% (active)
5 | CCN(CC)c1ccc(C(=O)c2ccccc2)cc1 | 96.3 | 98.4 | 98.8 | 82% | 97.9 | 98.2% | 83.1% | 104% | 87.6%
6 | COc1cc2oc(-c3cccc(C(=O)Nc4ccc(Br)cc4)c3)cc(=O)c2c(OC)c1OC | 71.2 | 60 | 50.9 | 55.7% | 62.5 | 72.5% | 20.6% | 41.9% | 49.5%
7 | NC(=NCCCOc1ccc(F)cc1)Nc1ccc(Cl)cc1 | 84.6 | 52.8 | 65.1 | 49.1% | 64 | 18.3% | 39% | 49.7% | 23.5%
